Data as given in PubChem BioAssay (EPA / NIEHS).
Results filed as inconclusive are left out. Active and inactive are the calls of the source. The calls were made as follows: active = hit-call score of the fitted dose curve at least 0.9, where 1 is the maximum; inconclusive = response in the unintended direction; inactive = score below 0.9.

The compounds below were run against human Protein Tyrosine Phosphatase Receptor Type B (PTPRB), PTPRB (gene 5787) (UniProt P23467) (assay: NVS_ENZ_hPTPRB: NovaScreen (NVS) Enzymatic Assay for human Protein Tyrosine Phosphatase Receptor Type B (PTPRB) (AID 2283211)).
How it was run: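 Recombinant human PTPRB with a fluorescent substrate, product separated by electrophoretic mobility shift; read 1 h after dosing. Primary screen in duplicate at 25 uM; actives then retested in concentration series; loss of signal versus DMSO.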
CC/C(=C(/CC)c1ccc(O)cc1)c1ccc(O)cc1 was tested, and the outcome was “inactive”. For Clc1cc(Cl)c2c(c1)N=C1CCCCCN1C2, the outcome was “inactive”. For CCCCCCCCCC(=O)O, the outcome was “inactive”.

The compounds below were run against human Rho Associated Coiled-coil Containing Protein Kinase 1 (ROCK1), ROCK1 (gene 6093) (UniProt Q13464) (assay: NVS_ENZ_hROCK1: NovaScreen (NVS) Enzymatic Assay for human Rho Associated Coiled-coil Containing Protein Kinase 1 (ROCK1) (AID 2283214)).
Chain of human Rho Associated Coiled-coil Containing Protein Kinase 1 (ROCK1), ROCK1 (gene 6093) (Q13464 whole entry, looked up): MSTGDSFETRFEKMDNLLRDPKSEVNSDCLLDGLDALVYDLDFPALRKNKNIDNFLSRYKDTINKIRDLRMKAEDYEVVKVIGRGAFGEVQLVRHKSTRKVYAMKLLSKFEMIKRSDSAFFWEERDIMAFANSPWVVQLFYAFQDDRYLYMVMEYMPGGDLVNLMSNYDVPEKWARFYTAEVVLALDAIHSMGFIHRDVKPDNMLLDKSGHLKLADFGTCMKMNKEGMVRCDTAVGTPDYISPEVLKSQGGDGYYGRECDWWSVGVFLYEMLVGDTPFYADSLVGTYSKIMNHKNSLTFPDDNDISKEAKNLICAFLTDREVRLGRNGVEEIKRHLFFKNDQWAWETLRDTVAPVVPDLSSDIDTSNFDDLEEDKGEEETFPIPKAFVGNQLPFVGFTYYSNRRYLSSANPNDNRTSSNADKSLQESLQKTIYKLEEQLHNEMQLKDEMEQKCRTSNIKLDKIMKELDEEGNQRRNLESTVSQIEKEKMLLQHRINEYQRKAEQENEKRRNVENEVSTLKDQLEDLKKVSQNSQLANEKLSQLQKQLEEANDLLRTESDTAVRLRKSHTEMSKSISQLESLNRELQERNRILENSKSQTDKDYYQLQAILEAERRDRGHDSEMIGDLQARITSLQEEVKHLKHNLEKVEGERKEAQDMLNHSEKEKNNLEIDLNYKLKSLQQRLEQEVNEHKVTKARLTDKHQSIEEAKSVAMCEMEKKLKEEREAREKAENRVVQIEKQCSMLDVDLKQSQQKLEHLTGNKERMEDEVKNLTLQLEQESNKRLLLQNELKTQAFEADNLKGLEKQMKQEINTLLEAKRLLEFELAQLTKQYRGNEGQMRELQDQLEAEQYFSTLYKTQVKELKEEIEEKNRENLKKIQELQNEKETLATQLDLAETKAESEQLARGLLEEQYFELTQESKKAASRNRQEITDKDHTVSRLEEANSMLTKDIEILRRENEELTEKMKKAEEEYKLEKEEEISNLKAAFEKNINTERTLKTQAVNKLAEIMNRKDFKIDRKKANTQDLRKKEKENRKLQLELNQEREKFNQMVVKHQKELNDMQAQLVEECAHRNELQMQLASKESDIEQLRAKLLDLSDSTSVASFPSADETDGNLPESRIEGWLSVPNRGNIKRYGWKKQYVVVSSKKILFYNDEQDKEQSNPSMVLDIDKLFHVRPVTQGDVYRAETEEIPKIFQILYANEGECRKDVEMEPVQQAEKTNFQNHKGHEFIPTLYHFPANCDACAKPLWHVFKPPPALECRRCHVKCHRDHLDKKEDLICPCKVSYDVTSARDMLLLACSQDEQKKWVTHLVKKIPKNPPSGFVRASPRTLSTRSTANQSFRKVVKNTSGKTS
How it was run: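 Compounds first run in duplicate at 25 uM against recombinant human ROCK1, then followed in concentration series. Kinase activity was read 1 h post-dosing by fluorescence with mobility-shift separation, as signal loss relative to DMSO.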
OCCO was tested, and the outcome was “inactive”. For CC(C)(c1cc(Br)c(O)c(Br)c1)c1cc(Br)c(O)c(Br)c1, the outcome was “inactive”. COc1cc(C(=O)NC2CCN(C)CC2)ccc1Nc1ncc2c(n1)N(C1CCCC1)CC(F)(F)C(=O)N2C was tested, and the outcome was “inactive”.

These compounds were tested against human Sirtuin 2 (SIRT2), SIRT2 (gene 22933) (UniProt Q8IXJ6) (assay: NVS_ENZ_hSIRT2: NovaScreen (NVS) Enzymatic Assay for human Sirtuin 2 (SIRT2) (AID 2283217)).
Chain of human Sirtuin 2 (SIRT2), SIRT2 (gene 22933) (Q8IXJ6 whole entry, looked up): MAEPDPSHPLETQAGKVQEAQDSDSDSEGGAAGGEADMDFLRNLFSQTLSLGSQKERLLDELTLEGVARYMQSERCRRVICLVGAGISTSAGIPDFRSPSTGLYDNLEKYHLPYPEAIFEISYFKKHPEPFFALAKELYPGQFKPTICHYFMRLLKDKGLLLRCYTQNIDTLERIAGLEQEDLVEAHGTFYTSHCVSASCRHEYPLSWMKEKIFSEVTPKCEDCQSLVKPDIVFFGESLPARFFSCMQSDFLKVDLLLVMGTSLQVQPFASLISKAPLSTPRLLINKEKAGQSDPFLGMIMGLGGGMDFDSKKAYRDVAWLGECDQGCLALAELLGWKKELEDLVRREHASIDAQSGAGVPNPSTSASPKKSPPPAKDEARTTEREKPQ
Method: (§1) NVS_ENZ_hSIRT2 is a biochemical, single-readout assay that uses extracted gene-proteins in a cell-free assay. Measurements were taken 1 hour after chemical dosing in a 384-well plate.NVS_ENZ_hSIRT2 is one of one assay component(s) measured or calculated from the NVS_ENZ_hSIRT2 assay. It is designed to make measurements of enzyme activity, a form of enzyme reporter, as detected with fluorescence intensity signals by Fluorescence and electrophoretic mobility shift technology.Data from the assay component NVS_ENZ_hSIRT2 was analyzed into 1 assay endpoint. This assay endpoint, NVS_ENZ_hSIRT2, was analyzed in the positive analysis fitting direction relative to DMSO as the negative control and baseline of activity. Using a type of enzyme reporter, loss-of-signal activity can be used to understand changes in the enzymatic activity as they relate to the gene SIRT2. Furthermore, this assay endpoint can be referred to as a primary readout, because this assay has produced multiple assay endpoints where this one serves a enzymatic activity function. To generalize the intended target to other relatable targets, this assay endpoint is annotated to the hydrolase intended target family, where the subfamily is protein deacetylase.
(§2) Binding assays used specific radioligands (tritiated, iodinated) with non-radioactive competitive displacement ligands in agonist or antagonist protocols (as indicated) and various reference compounds and inhibitors to titrate specific binding to receptors and transporters. Most enzyme assays (CYPs, kinases, phosphatases, proteases, HDACs) used recombinant protein and specific substrates (fluorescence mostly, some colorimetric and radioactive) and inhibitors, followed by a biochemical separation of substrate and product. All assays for the biochemical HTS were initially run in duplicate at a single concentration (10 uM for CYP450 assays and 25 uM for all others). Assay-chemical combinations meeting a pre-defined threshold (e.g., 30% inhibition and other criteria defined below) were then run in singleton concentration-response format with maximum concentration of 20 uM for CYPs and 50 uM for all others. Each assay was run with positive and negative controls, and concurrent controls on every plate. The follow-up (secondary) screen tested active chemical-pairs in concentration series, as well as a few additional assays not tested in the primary screen, some selected negative inactives, and several cases re-run in the concentration series for confirmatory purposes.
CCCCCCCCN(C)CCCCCCCC was tested, and the outcome was “inactive”. For CC(C)(C)c1csc(-c2cc3cc(OCc4ccccc4CC(=O)O)ccc3o2)n1, the outcome was “inactive”. With COc1cc(C(=O)NC2CCN(C)CC2)ccc1Nc1ncc2c(n1)N(C1CCCC1)CC(F)(F)C(=O)N2C the outcome was “inactive”. With O=C1c2ccccc2C(=O)N1CCc1noc(-c2ccc(CN3CCCCCC3)s2)n1 the outcome was “inactive”. In the case of CC(=O)N1CCN(c2ccc(OC[C@H]3CO[C@](Cn4ccnc4)(c4ccc(Cl)cc4Cl)O3)cc2)CC1, the AC50 was 6460 nM (active). For O=C(O)Cn1c(=O)n(Cc2ccc(Br)cc2F)c(=O)c2ccc(Cl)cc21, the outcome was “inactive”. In the case of NC(=O)c1nc(-c2cccc(-c3cc(F)ccc3OCC(F)(F)C(F)(F)F)c2)n[nH]1, the outcome was “inactive”.

The compounds below were run against human Sirtuin 1 (SIRT1), SIRT1 (gene 23411) (UniProt Q96EB6) (assay: NVS_ENZ_hSIRT1: NovaScreen (NVS) Enzymatic Assay for human Sirtuin 1 (SIRT1) (AID 2283219)).
Chain of human Sirtuin 1 (SIRT1), SIRT1 (gene 23411) (Q96EB6 whole entry, looked up): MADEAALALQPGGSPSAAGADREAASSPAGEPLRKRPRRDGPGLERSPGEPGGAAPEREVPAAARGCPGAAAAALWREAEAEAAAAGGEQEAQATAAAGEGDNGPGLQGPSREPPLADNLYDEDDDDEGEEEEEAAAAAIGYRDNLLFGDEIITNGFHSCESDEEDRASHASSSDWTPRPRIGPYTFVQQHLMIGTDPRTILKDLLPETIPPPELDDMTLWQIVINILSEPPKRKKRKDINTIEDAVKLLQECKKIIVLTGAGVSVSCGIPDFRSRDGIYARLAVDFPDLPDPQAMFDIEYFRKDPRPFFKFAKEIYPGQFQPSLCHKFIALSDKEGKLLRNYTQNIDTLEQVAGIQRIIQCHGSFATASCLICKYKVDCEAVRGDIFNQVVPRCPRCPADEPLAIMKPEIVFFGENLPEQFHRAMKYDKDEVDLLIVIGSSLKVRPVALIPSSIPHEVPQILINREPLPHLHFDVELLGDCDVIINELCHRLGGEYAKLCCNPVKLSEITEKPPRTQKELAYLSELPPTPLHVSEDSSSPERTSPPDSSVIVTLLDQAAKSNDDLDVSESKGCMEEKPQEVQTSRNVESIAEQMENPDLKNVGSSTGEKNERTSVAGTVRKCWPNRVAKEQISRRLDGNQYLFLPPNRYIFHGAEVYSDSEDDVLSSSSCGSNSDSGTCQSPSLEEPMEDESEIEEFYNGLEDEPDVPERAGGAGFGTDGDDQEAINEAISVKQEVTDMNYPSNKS
How it was run: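 Cell-free recombinant SIRT1 with a fluorescent substrate; substrate and product separated by electrophoretic mobility shift and read by fluorescence intensity, 1 h after dosing. Primary screen at 25 uM in duplicate; hits re-run in concentration-response up to 50 uM, relative to DMSO.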
With CN1C(=O)N(c2ccccc2Br)Cc2cnc(Nc3ccc4c(c3)OCC(CO)O4)nc21 (configuration not stated) the outcome was “inactive”. In the case of Oc1ccc2ccccc2c1, the outcome was “inactive”. In the case of CC(=O)N1CCN(c2ccc(OC[C@H]3CO[C@](Cn4ccnc4)(c4ccc(Cl)cc4Cl)O3)cc2)CC1, the outcome was “inactive”. For O=c1c(-c2ccc(O)cc2)coc2cc(O)cc(O)c12, the outcome was “inactive”. COc1ccc2cc(S(=O)(=O)N[C@H](CC(=O)N[C@H](Cc3ccc(CN4[C@H](C)CCC[C@@H]4C)cc3)C(=O)N(C)C(C)C)c3ccc4c(c3)OCO4)ccc2c1 was tested, and the outcome was “inactive”. For CCCCCCCCCC(=O)O, the outcome was “inactive”.

Each compound was assayed against human Sirtuin 3 (SIRT3), SIRT3 (gene 23410) (UniProt Q9NTG7) (assay: NVS_ENZ_hSIRT3: NovaScreen (NVS) Enzymatic Assay for human Sirtuin 3 (SIRT3) (AID 2283222)).
Chain of human Sirtuin 3 (SIRT3), SIRT3 (gene 23410) (Q9NTG7 whole entry, looked up): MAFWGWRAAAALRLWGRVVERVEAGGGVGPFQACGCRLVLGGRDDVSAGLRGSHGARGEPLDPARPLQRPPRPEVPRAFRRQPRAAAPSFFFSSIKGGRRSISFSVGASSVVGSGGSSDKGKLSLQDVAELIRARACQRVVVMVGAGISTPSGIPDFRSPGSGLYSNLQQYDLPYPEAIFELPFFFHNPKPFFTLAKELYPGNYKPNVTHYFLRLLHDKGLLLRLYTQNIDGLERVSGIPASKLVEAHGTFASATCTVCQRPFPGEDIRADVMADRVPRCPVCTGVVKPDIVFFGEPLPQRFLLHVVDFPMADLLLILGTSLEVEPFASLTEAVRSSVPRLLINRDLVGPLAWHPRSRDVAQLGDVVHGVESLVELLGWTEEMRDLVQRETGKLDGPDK
Method: as §1, with “NVS_ENZ_hSIRT3” for “NVS_ENZ_hSIRT2”, “plate.NVS_ENZ_hSIRT3” for “plate.NVS_ENZ_hSIRT2”, “NVS_ENZ_hSIRT3,” for “NVS_ENZ_hSIRT2,”, “SIRT3.” for “SIRT2.”
as §2
Cc1occc1C(=O)Nc1ccc(C(=O)N2CCC(F)(F)/C(=C\C(=O)N3CCC(N4CCCCC4)CC3)c3ccccc32)cc1 was tested, and the outcome was “inactive”. Cc1oc2c(NC(=O)c3c(Cl)cccc3Cl)cccc2c1C(C)(C)O was tested, and the outcome was “inactive”. In the case of O=C1c2ccccc2C(=O)N1CCc1noc(-c2ccc(CN3CCCCCC3)s2)n1, the outcome was “inactive”. For O=C(Nc1ccc(Cl)cc1)Nc1ccc(Cl)c(Cl)c1, the outcome was “inactive”. In the case of O=C1O[C@H]([C@@H](O)CO)C(O)=C1O, the outcome was “inactive”. With CCN(CC)C(=O)c1cc(S(=O)(=O)Cc2ccccc2)c(N2CCC(c3ccccc3)CC2)cc1N(CC)CCN(C)C the AC50 was 4570 nM (active). In the case of NC(=O)c1nc(-c2cccc(-c3cc(F)ccc3OCC(F)(F)C(F)(F)F)c2)n[nH]1, the outcome was “inactive”.

Each compound was assayed against human SRC Proto-Oncogene, Non-receptor Tyrosine Kinase (SRC), SRC (gene 6714) (UniProt P12931) (assay: NVS_ENZ_hSRC: NovaScreen (NVS) Enzymatic Assay for human SRC Proto-Oncogene, Non-receptor Tyrosine Kinase (SRC) (AID 2283223)).
Chain of human SRC Proto-Oncogene, Non-receptor Tyrosine Kinase (SRC), SRC (gene 6714) (P12931 whole entry, looked up): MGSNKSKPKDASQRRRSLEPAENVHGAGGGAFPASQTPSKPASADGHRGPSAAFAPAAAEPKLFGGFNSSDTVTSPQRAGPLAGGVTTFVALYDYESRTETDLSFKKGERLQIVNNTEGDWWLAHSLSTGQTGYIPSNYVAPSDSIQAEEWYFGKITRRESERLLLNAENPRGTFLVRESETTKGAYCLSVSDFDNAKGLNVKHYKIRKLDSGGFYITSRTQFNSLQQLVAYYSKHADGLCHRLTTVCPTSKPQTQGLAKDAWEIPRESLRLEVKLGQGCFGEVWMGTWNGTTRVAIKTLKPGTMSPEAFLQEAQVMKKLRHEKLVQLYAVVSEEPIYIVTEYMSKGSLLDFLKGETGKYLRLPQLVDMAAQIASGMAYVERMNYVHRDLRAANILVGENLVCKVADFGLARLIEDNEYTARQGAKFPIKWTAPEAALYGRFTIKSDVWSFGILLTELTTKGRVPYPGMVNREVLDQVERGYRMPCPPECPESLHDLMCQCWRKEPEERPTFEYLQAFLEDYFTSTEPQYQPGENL
How it was run: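 Compounds passing 30% inhibition at 25 uM (duplicate) were titrated to a top concentration of 50 uM. Enzyme activity read by fluorescence with mobility-shift substrate/product separation after 1 h; DMSO baseline.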
For c1ccc2ccccc2c1, the outcome was “inactive”. CN1C(=O)N(c2ccccc2Br)Cc2cnc(Nc3ccc4c(c3)OCC(CO)O4)nc21 (configuration not stated) was tested, and the AC50 was 2.29 nM (active). Cc1cccc2ccccc12 was tested, and the outcome was “inactive”.

What follows are compounds tested against human Tropomyosin Receptor Kinase A (TRKA), NTRK1 (gene 4914) (UniProt P04629) (assay: NVS_ENZ_hTrkA: NovaScreen (NVS) Enzymatic Assay for human Tropomyosin Receptor Kinase A (TRKA) (AID 2283224)).
Chain of human Tropomyosin Receptor Kinase A (TRKA), NTRK1 (gene 4914) (P04629 whole entry, looked up): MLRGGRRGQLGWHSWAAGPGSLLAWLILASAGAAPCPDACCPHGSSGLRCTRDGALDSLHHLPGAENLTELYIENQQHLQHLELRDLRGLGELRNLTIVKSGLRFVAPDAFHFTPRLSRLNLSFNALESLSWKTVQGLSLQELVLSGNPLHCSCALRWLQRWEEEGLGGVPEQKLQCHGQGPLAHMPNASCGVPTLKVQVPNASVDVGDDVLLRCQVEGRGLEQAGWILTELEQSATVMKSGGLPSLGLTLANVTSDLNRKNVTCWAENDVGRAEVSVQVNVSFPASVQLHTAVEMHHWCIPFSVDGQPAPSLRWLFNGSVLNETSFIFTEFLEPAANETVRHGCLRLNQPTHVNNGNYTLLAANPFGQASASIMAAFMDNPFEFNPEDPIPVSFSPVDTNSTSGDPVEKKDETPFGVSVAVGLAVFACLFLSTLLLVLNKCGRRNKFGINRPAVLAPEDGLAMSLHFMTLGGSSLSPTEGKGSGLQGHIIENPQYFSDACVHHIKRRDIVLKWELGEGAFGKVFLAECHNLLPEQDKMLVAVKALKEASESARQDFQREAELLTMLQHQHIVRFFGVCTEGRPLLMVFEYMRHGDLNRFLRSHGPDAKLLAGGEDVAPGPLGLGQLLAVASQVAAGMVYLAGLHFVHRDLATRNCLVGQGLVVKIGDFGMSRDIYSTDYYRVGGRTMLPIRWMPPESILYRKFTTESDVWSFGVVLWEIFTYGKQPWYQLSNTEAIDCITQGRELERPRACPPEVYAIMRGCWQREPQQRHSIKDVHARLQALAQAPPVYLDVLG
How it was run: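 Compounds were screened at 25 uM in duplicate, then concentration series to a 50 uM top for those meeting threshold (e.g. 30% inhibition). Enzyme was recombinant human TrkA, incubated 1 h. Product formation was quantified by fluorescence after mobility-shift separation.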
With CN1C(=O)N(c2ccccc2Br)Cc2cnc(Nc3ccc4c(c3)OCC(CO)O4)nc21 (configuration not stated) the AC50 was 493 nM (active). In the case of O=C(O)Cc1cc(I)c(Oc2ccc(O)c(I)c2)c(I)c1, the AC50 was 2580 nM (active). CCCCCCCCCC(=O)O was tested, and the outcome was “inactive”.
